An excerpt weighted towards active compounds, which were near 2.9% of everything screened.
NSD2 inh: blocks human histone methyltransferase NSD2; O96028; NSD2 peptide methylation, AlphaScreen, 120 min; inhibition, % at 12.5 µM; hit rate 0.54% among 310,000; AID 743445; in the data active means inhibition above about 50%
Target sequence (O96028 whole entry, looked up): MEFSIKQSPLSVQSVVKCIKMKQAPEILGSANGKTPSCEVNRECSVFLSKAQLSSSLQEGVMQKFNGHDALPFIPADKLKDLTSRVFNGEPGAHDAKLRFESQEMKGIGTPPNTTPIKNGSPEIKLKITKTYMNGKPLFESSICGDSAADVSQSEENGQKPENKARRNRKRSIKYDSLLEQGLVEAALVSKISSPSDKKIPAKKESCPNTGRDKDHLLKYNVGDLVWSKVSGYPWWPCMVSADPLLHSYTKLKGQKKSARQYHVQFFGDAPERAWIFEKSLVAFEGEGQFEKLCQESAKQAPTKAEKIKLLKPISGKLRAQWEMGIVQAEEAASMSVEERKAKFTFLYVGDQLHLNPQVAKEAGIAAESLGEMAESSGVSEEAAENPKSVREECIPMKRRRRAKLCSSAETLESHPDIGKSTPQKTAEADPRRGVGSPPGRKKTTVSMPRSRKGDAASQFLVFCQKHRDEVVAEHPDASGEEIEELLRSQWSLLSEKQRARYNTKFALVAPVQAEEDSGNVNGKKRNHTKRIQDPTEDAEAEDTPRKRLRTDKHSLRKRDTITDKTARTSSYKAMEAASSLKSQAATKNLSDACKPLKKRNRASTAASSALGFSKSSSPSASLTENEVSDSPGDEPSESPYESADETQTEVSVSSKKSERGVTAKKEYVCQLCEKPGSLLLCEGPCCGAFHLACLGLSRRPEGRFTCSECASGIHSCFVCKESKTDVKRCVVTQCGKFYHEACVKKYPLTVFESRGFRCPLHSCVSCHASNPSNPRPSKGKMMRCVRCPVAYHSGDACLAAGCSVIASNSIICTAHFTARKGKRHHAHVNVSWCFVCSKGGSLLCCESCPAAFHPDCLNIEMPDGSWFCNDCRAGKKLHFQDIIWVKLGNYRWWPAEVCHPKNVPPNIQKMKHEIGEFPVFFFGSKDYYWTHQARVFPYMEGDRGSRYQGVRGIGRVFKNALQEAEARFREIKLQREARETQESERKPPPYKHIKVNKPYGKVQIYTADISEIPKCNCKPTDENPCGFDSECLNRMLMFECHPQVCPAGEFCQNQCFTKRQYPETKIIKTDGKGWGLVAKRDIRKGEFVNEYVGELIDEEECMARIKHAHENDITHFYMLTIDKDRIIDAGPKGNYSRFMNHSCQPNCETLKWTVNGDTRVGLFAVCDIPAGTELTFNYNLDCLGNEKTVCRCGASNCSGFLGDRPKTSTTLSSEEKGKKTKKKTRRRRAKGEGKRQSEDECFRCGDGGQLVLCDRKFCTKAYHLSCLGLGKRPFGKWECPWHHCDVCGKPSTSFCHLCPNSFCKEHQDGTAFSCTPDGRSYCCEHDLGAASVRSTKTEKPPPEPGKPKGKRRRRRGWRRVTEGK
PfHsp90 set2: growth inhibition of yeast expressing Plasmodium Hsp90. S. cerevisiae expressing PfHsp90, BacTiter-Glo ATP, 48 h; yeast lacking PDR1 and PDR3 efflux regulators. inhibition, % at 9.4 µM. hit rate 0.32% among 310,000. AID 504621;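 active means every replicate shows inhibition above about 80%, whatever the replicate mean, limit read from the data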;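 further: 0% = DMSO neutral controls and 100% = 20 µM radicicol positive controls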
MITF TRPM1 HTS: MITF TRPM1 promoter activation in melanoma cells; AID 588334; hit rate 0.75% among 300,000; SK-MEL-5 TRPM1-promoter luciferase, 24 h; % of positive control, neutral wells = 0; activation, % at 12.5 µM;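 active means mean activation of at least 80% with every replicate also reaching 80%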;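 further: 0% = neutral control wells and 100% = parthenolide positive control wells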
Glyco luc inh: blocks N-linked glycosylation in D54 reporter cells; AID 588692; D54 ERlucT glycosylation luciferase reporter, 24 h; percent of 100 nM tunicamycin response; reporter increase, % at 12.5 µM; hit rate 0.23% among 360,000;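 active means mean luciferase reporter signal, scaled so untreated is 0 and the glycosylation-blocking control 100, at or above a set limit in every replicate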;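 further: luciferase carries N-glycosylation sites so blocking glycosylation raises the light; 0% = median of neutral control wells and 100% = median of 100 nM tunicamycin wells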
TRPM1 prom inh: reduces MITF-dependent TRPM1 promoter luciferase signal. AID 488899. hit rate 0.83% among 330,000. SK-MEL-5 TRPM1 promoter luciferase, 24 h. inhibition, % at 12.5 µM;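 active means mean inhibition across replicates of 60% or more, whatever share of single replicates reaches that level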
Wnt bcat act: activates Wnt/beta-catenin signaling in a reporter cell assay | activator, plate reader | activation, % at 9.35 µM | AID 743398 | hit rate 1.2% among 300,000; in the data active means activation above about 30%, passing the limit was not always enough;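 further: 0% = neutral control wells and 100% = positive control wells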
Alpha artifact: AlphaScreen assay artifact in NSD2 counter-screen; shares compounds with NSD2 inh; AlphaScreen artifact counterscreen, preloaded methylated H4 peptide; AC35, µM (doses to about 10 µM), without a hit: at the highest dose activity change, negative = signal loss; hit rate 9.4% among 1,500; AID 1053174; call rule not given here
Numbers without * were called inactive; . = no result shown; + = active, no number.

SMILES | NSD2 inh | PfHsp90 set2 | MITF TRPM1 HTS | Glyco luc inh | TRPM1 prom inh | Wnt bcat act | Alpha artifact
CC1(C)CC(=O)C=C(Nc2ccccc2NC(=O)c2cc(F)cc(F)c2)C1 | 3 | . | . | . | . | . | .
CC1CCCCC1NC(=O)COC(=O)c1ccc2c(=O)n3c(nc2c1)CCC3 (stereo unspecified) | 117* | -3 | 1 | 0 | -2 | 0 | -1%
O=C1Nc2ccccc2/C1=C\C(=O)c1ccccc1 | -3 | 1 | -11 | 17 | 10 | -2 | .
COc1ccccc1OCC(=O)N/N=C1\CCCCc2ccccc21 | -4 | -1 | 8 | -3 | -9 | 4 | .
Cc1ccc(NC(=O)CN2CCN(c3nc(-c4ccccc4)cs3)CC2)cc1C | 0 | . | . | . | . | . | .
Cc1c(C(=O)C(=O)N2CC=C(c3ccccc3)CC2)c2ccccc2n1C | 3 | 5 | -24 | 9 | 28 | -12 | .
O=C(Cc1ccc(Br)cc1)NC1CCCCC1 | 0 | -4 | 32 | -2 | -36 | 20 | .
COc1ccc(-c2nn(-c3ccccc3)cc2C(=O)Nc2ccc(C(=O)O)cc2)cc1 | 73* | 6 | 11 | 0 | -14 | -1 | -3%
CN1/C(=C\C(=O)COC(=O)c2ccc(O)c(O)c2)C(C)(C)c2ccccc21 | 56* | . | . | . | . | -3 | -10%
CCN(CC)c1ccc(C(=C2C=CC(=[N+](CC)CC)C=C2)c2ccc(N(CC)CC)cc2)cc1 | 154* | 136* | . | -23 | . | -25 | 0.43µM*
CCOc1ccc(OCc2cccc(C(=O)N3CCCC3)c2)cc1 | 0 | -2 | -28 | -9 | 29 | . | .
O=C(O)CCCCCn1c(SCC(=O)c2ccc(O)c(O)c2)nc2ccsc2c1=O | 91* | -6 | 11 | -3 | -13 | -4 | -14%
COc1ccc(CNCc2cn(-c3cccc(F)c3)nc2-c2ccc(C)o2)cc1 | 5 | -4 | 14 | 0 | -19 | 5 | .
COc1ccc(C(C(=O)NC(C)(C)C)N(C(=O)CCC(=O)Nc2cc(C)on2)c2ccccc2F)cc1 (stereo unspecified) | 77* | 9 | -2 | 1 | 2 | -1 | 0%
COc1ccccc1OCC(=O)Nc1ccc(S(=O)(=O)N2CCCC2)cc1 | 69* | 4 | 0 | -2 | -1 | -2 | -2%
CC(=O)Nc1ccc(Sc2ccccc2C(=O)O)cn1 | 73* | 1 | -10 | 2 | 12 | 2 | -4%
COc1ccc(-n2c3c(c(=O)[nH]c2=O)C(NC(C)=O)(C(F)(F)F)C(=O)N3)cc1 (stereo unspecified) | -5 | . | -6 | 1 | 1 | 12 | .
O=C(CSc1nnc(SCc2cccc3ccccc23)s1)Nc1ccc(S(=O)(=O)Nc2nccs2)cc1 | 0 | . | . | . | . | . | .
CCOC(=O)c1c(C)oc2c1c(C=NCCC(=O)O)c(O)c1ccccc12 | 164* | -17 | -21 | 0 | 18 | -1 | 0%
COc1ccccc1C(=O)O/N=C(\N)c1ccc(Cl)cc1 | -9 | 7 | 38 | -2 | -40 | -4 | .
CCN1CCN(CCNC(=O)CCc2c(OC)nc3c(c(C)nn3-c3ccccc3)c2C)CC1 | 4 | . | . | . | . | . | .
COc1ccc(C(=O)C(OC(=O)c2ccc(C)c(NC(C)=O)c2)c2ccccc2)cc1 (stereo unspecified) | 50* | -4 | . | -1 | 3 | -1 | -5%
Cc1nc2cc(C(=O)NCc3cccnc3)ccc2n1-c1ccc(F)cc1F | 50* | -1 | -16 | 0 | 20 | -7 | -3%
O=C(Nc1ccccc1Cl)NC1(C(=O)NCc2cccnc2)CCCCC1 | -2 | 6 | -13 | 1 | 8 | -1 | .
C=CCn1c(SCc2ccc3c(c2)OCO3)nc2scc(-c3ccco3)c2c1=O | 117* | -22 | . | 1 | 10 | . | -3%
SMILES | NSD2 inh | PfHsp90 set2 | MITF TRPM1 HTS | Glyco luc inh | TRPM1 prom inh | Wnt bcat act | Alpha artifact
Nc1nonc1C(=O)N/N=C/c1cc2c(cc1[N+](=O)[O-])OCO2 | 113* | -10 | -15 | 0 | 15 | 3 | -1%
COc1ccc(C(C)NC(=O)c2ccc(Cl)cc2)cc1OC (stereo unspecified) | -2 | 2 | -7 | 0 | 5 | -4 | .
Cc1ccc(C(=O)COC(=O)CCc2ccc(S(=O)(=O)N3CCCCC3)cc2)cc1 | -4 | -12 | -4 | 1 | 7 | -6 | .
COc1ccc(-c2csc(Nc3ccc(C)cn3)n2)cc1 | 1 | . | 53 | -3 | -48 | 13 | .
CC1(C)CC2CC(C)(CN2C(=O)COC(=O)CNC(=O)c2ccc(Cl)c(Cl)c2)C1 (stereo unspecified) | 0 | -7 | -2 | 1 | 3 | -6 | .
CCc1c(C)nc2ncnn2c1Nc1ccc(C)cc1 | 55* | 5 | . | 0 | 13 | 4 | -1%
CCOC(=O)c1cccc(NC(=O)CN(C)S(=O)(=O)c2cc3ccccc3s2)c1 | -5 | . | . | . | . | . | .
O=C(CCNC(=O)N1CC(=O)Nc2ccccc21)Nc1ccc(Br)cc1F | -2 | -22 | -4 | 8 | 2 | 2 | .
COc1ccc(-c2cc(OC)c3ccccc3n2)cc1 | 30 | 5 | -4 | 2 | 2 | . | .
COc1cc(/C=C(\C#N)c2nc3ccc(C)cc3[nH]2)cc([N+](=O)[O-])c1O | 61* | 5 | 25 | 4 | -19 | 3 | -17%
COCCn1c(-c2ccccc2)nc2ccccc21 | -3 | 6 | 16 | 4 | -15 | 5 | .
O=C(C(=O)N1CCN(C(=O)c2cc(C(F)(F)F)cc(C(F)(F)F)c2)CC1)c1cccc(C(F)(F)F)c1 | . | . | . | . | . | -5 | .
Cc1ccc(S(=O)(=O)N2c3ccccc3C[C@H]2CCC(=O)c2ccccc2)cc1 | 22 | . | . | . | . | . | .
O=[N+]([O-])c1ccc(NC(=S)NCCc2ccccc2)cc1 | . | -6 | 10 | -6 | -12 | 13 | .
CC(C)CC(=O)N1CCC(O)(CS(=O)(=O)Cc2ccccc2Cl)CC1 | 103* | . | -5 | 3 | 6 | -6 | 0%
COc1ccc(-n2nnnc2SCC(=O)c2ccc3c(c2)OCCO3)cc1 | 98* | 10 | -11 | -1 | 9 | 0 | -3%
Cc1ccc(-n2nc3c(=O)n(CC(=O)NCc4ccccc4)nc(C)c3c2C)cc1 | 80* | -5 | -18 | 0 | 18 | -1 | -1%
COc1cccc(-c2cc(CNC(=O)[C@H]3O[C@@H](n4cnc5c(N)ncnc54)[C@H](O)[C@@H]3O)no2)c1 | . | . | . | 2 | . | -1 | .
CC1=NN(c2cccc(C(=O)O)c2)C(=O)/C1=C\C=C\c1ccco1 | + | -15 | 16 | 3 | -22 | . | 7.2µM*
CC(C)COC(=O)NCC12C=CC(O1)C1C(=O)N(c3ccc(Cl)cc3)C(=O)C12 (stereo unspecified) | 17 | . | -10 | 5 | 12 | . | .
